Bioassay records: PubChem BioAssay, several laboratories
M1 agonist = activates the M1 muscarinic receptor; CHO-M1 cells, Fluo-4 calcium fluorescence, agonist mode; hits give high values; B-score at 10 µM; 64,000 tested, 3% active;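 active means fluorescence rise, raw or as B-score row- and column-corrected plate score, outside the 99.7% band of its plate's samples, either direction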
M1 antag = blocks the rat M1 muscarinic receptor response to acetylcholine. P08482. CHO-M1 cells, Fluo-4 calcium, ACh EC80 antagonist mode; hits give low values. B-score at 10 µM. 64,000 tested, 3.4% active. AID 628;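 active means calcium fluorescence response, raw or row-and-column corrected B-score, differing from the plate sample mean either way at a set confidence level, mostly lower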
Target sequence (P08482 whole entry, looked up): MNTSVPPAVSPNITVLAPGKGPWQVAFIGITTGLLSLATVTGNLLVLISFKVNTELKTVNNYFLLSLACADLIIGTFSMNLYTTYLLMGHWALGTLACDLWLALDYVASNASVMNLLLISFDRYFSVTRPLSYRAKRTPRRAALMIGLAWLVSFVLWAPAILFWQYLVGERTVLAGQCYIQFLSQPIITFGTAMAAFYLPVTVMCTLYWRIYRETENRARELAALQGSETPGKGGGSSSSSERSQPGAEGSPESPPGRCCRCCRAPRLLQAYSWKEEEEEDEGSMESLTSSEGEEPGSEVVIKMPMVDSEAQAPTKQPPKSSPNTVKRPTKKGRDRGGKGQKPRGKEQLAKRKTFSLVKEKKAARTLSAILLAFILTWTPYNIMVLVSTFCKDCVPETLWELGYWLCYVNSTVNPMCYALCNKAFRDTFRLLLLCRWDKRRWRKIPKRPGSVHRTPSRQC
Htt clearance = compounds clearing mutant huntingtin protein | HeLa Exon1htt(103Q)mCFP, aggregate imaging; zero = plate's median compound well | 47,000 tested, 0.42% active | AID 853 | inhibition, % at 1.5 µM;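 active means inhibition of aggregate fluorescence above about 70%, also judged a hit by eye on the cell image, limit read from the data, passing the limit was not always enough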;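 further: cells exposed to compound for three days before fixation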
NADH coupling = inhibitors of enzymes used to reach an NAD/NADH endpoint | coupled PK/LDH NADH assays, four targets | IC50, µM (series often up to 10 µM), inactives show at the highest dose inhibition | 65,000 tested, 0.02% active | AID 774;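 active means single-dose screening hits from any of four coupled enzyme assays that gave an IC50 when retested across doses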;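 further: the DPM-DC format reads NADH fluorescence rather than 340 nm absorbance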
A340 absorber = compound absorbs light at 340 nm. AID 708. fold change at 10 µM. compound absorbance at 340 nm, fold over control. 65,000 tested, under 10 active;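 active means at 10 µM dose, initial 340 nm absorbance at least 2 fold that of control wells; inactive means change under 2 fold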;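 further: initial absorbance extrapolated from kinetic A340 decline of NADH oxidation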
Fluor 339 460 = intrinsic fluorescence of library compounds, ex339/em460 – biochemical, MLSMR library, data from DPM-DC assay, artefact control, profiling panel; AID 709; fluorescence fold increase at 10 µM; 65,000 tested, 5.5% active; compound autofluorescence, ex339/em460 nm, NADH buffer; hits give high values; 1 = no-compound wells, NADH background;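 active means at 10 µM, mean starting fluorescence two-fold or more over control wells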;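 further: signal is the first read of a kinetic run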
M1 antag confirm = M1 muscarinic receptor (rat) antagonism, confirmed. shares compounds with M1 antag. CHO-M1 cells, Fluo-4 calcium, ACh EC80 antagonism; hits give low values. calcium response (max-min fluorescence) at 10 µM. 1,700 tested, 43% active;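 active means calcium response below the same-plate mean of wells given acetylcholine alone at its 80%-effect dose, minus 3 SD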;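 further: raw fluorescence intensity difference in arbitrary instrument units and not normalized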
mGluR4 antag = mGluR4 (human) activity, M1 antagonist secondary assay. shares compounds with M1 antag. CHO-mGluR4 calcium flux, Fluo-4 fluorescence, glutamate EC80; hits give low values. fluorescence response (max-min) at 10 µM. 1,700 tested, 0.9% active. AID 678;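 active means fluorescence response below the plate's average for near-maximal glutamate wells, less 3 SD of those wells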;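 further: raw unnormalized fluorescence span taken in the window right after glutamate addition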
Starred values were filed as active, the others as inactive. Rows were chosen to be rich in hits. Some 9.3% of all compounds tested hit in one or more screens of this group.

Results for O=C(NC12CC3CC(CC(C3)C1)C2)c1cncc(O)c1 ?
M1 agonist: -0.43; M1 antag: -0.059; NADH coupling: 4%; A340 absorber: 1; Fluor 339 460: 1.4

How did COc1ccccc1N1CCN(c2cc(=O)n(-c3ccc(Br)cc3)c(=O)[nH]2)CC1 do in these assays?
M1 agonist: -0.53; M1 antag: -0.049; NADH coupling: 3%; A340 absorber: 0.97; Fluor 339 460: 1.2

Results for CCN1CCN(Cc2c(OC)ccc3ccccc23)CC1 ?
M1 agonist: 0.58; M1 antag: -3*; Htt clearance: -38; NADH coupling: 1%; A340 absorber: 1.1; Fluor 339 460: 1.1; M1 antag confirm: 539; mGluR4 antag: 247

What do the screens show for `COCCNC(=O)CN1CCN(C(c2ccccc2)c2ccccc2)CC1`?
M1 agonist: -0.85; M1 antag: -1.2*; Htt clearance: -109; NADH coupling: 5%; A340 absorber: 1; Fluor 339 460: 1; M1 antag confirm: 569; mGluR4 antag: 250

How did CCn1c(COc2ccc(Cl)cc2)nnc1SCc1nc2ccccc2[nH]1 do in these assays?
Htt clearance: 2

How did c1coc(C2Nc3cccc4cccc(c34)N2)c1 do in these assays?
M1 agonist: 0.25; M1 antag: -2.2*; Htt clearance: -16; NADH coupling: 12%; A340 absorber: 1.1; Fluor 339 460: 3.8*; M1 antag confirm: 602; mGluR4 antag: 249

Results for CCNC(=O)CN(Cc1ccccc1)S(=O)(=O)c1ccccc1 ?
M1 agonist: 1.7; M1 antag: -0.7; NADH coupling: 11%; A340 absorber: 1; Fluor 339 460: 1.1

What do the screens show for `Clc1ccc2[nH]c3c(NCCN4CCOCC4)ncnc3c2c1`?
M1 agonist: 1.1; M1 antag: -0.34; NADH coupling: 8%; A340 absorber: 1.1; Fluor 339 460: 1.4

How did O=C(Nc1ccc2snnc2c1)N1CCOCC1 do in these assays?
M1 agonist: -1.4; M1 antag: -2.4*; Htt clearance: -85; NADH coupling: 6%; A340 absorber: 0.98; Fluor 339 460: 1.1; M1 antag confirm: 599; mGluR4 antag: 208

How did Cc1nn2c(-c3cccc(NC(=O)CN4CCOCC4)c3)nnc2c2ccccc12 do in these assays?
M1 agonist: 0.074; M1 antag: 0.77; Htt clearance: -52; NADH coupling: 0%; A340 absorber: 1.1; Fluor 339 460: 1.3

Results for CC1(C)NC(=O)N(CC(O)COc2cc3ccccc3cc2C(=O)N2CCCCC2)C1=O (configuration not stated) ?
M1 agonist: 0.49; M1 antag: -3*; Htt clearance: 46; NADH coupling: 6%; A340 absorber: 1; Fluor 339 460: 1.1; M1 antag confirm: 638; mGluR4 antag: 243

What do the screens show for `COc1cccc(-c2cc(C(F)(F)F)n3ncc(C(=O)O)c3n2)c1`?
M1 agonist: 0.0098; M1 antag: -0.99; Htt clearance: 28; NADH coupling: 3%; A340 absorber: 1; Fluor 339 460: 1.1

Results for CCOC(=O)c1[nH]c2cc(OC)c(OC)cc2c1NC(=O)c1ccc2c(c1)OCO2 ?
M1 agonist: 0.47; M1 antag: -0.29; Htt clearance: 3; NADH coupling: 6%; A340 absorber: 1.2; Fluor 339 460: 1.2

Results for Cc1ccc(NC(=O)/C(=C\c2cccc([N+](=O)[O-])c2)NC(=O)c2cccs2)cc1 ?
Htt clearance: -62

What do the screens show for `CCOC(=O)c1c(C)n(C)c2ccc(O)c(CN3CCC(C)CC3)c12`?
M1 agonist: -1.3; M1 antag: -2*; Htt clearance: 28; NADH coupling: 18%; A340 absorber: 1; Fluor 339 460: 1.1; M1 antag confirm: 543; mGluR4 antag: 251

What do the screens show for `Cc1cc(C)nc(SCc2nnc(SCc3ccccc3Cl)o2)n1`?
M1 agonist: -0.19; M1 antag: -4.5*; Htt clearance: -29; NADH coupling: 3%; A340 absorber: 1; Fluor 339 460: 1.1; M1 antag confirm: 515; mGluR4 antag: 210

Results for Cc1noc(C)c1CSc1nc2ccccc2n1CCc1ccccc1 ?
M1 agonist: 0.39; M1 antag: -3.8*; Htt clearance: -4; NADH coupling: 7%; A340 absorber: 1; Fluor 339 460: 1.1; M1 antag confirm: 572; mGluR4 antag: 239

Results for CC(=O)Nc1cccc(NC(=O)CSc2nnc(Cc3cccn3C)n2CCc2ccccc2)c1 ?
M1 agonist: 0.1; M1 antag: -1.9*; Htt clearance: -201; NADH coupling: 8%; A340 absorber: 0.99; Fluor 339 460: 1.1; M1 antag confirm: 641; mGluR4 antag: 228

How did COc1cccc(C(=O)Cn2c(=N)n(C)c3ccccc32)c1 do in these assays?
M1 agonist: -0.3; M1 antag: -5*; NADH coupling: 10%; A340 absorber: 0.99; Fluor 339 460: 1.1; M1 antag confirm: 443*; mGluR4 antag: 258

Results for Cc1ccc2c(c1)NC(=O)C(CC(=O)NCCCN1CCN(c3cc(Cl)ccc3C)CC1)O2 (configuration not stated) ?
M1 agonist: -0.8; M1 antag: -2.1*; NADH coupling: 1%; A340 absorber: 1; Fluor 339 460: 1.1; M1 antag confirm: 332*; mGluR4 antag: 254

How did O=C(NCCCn1ccnc1)C1c2ccccc2Oc2ccccc21 do in these assays?
M1 agonist: 0.74; M1 antag: -6*; NADH coupling: 7%; A340 absorber: 1; Fluor 339 460: 1.2; M1 antag confirm: 309*; mGluR4 antag: 228

What do the screens show for `CCOC(=O)Nc1ccc2c(c1)N(C(=O)CCN(C)C)c1ccccc1S2`?
M1 agonist: -0.095; M1 antag: -10*; NADH coupling: 2%; A340 absorber: 1.1; Fluor 339 460: 1.1; M1 antag confirm: 22*; mGluR4 antag: 251

What do the screens show for `O=C(Nc1cc(C(F)(F)F)ccc1N1CCOCC1)C1Cc2ccccc2CN1C(=O)c1ccco1` (configuration not stated)?
M1 agonist: -0.0077; M1 antag: 1.1; NADH coupling: 5%; A340 absorber: 1; Fluor 339 460: 1.1
